Several values for one entry are separate records, joined by “and”; a condition that tells them apart may be missing. Equal entries are not always repeated. For some of these results: Results with a measured potency or affinity are listed apart. The source holds several records for some structures; these can differ, active in one and inactive in another. Activity calls are given as the source filed them. Unless noted, no rule for the calls is given here.
Key:
[1] = antimalarial activity against Dd2 strain (AID 2302;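 active = growth inhibition above 50% at the single 2 µM test dose, taken to imply half-maximal potency below 2 µM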;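 also: 0% = DMSO untreated growth and 100% = chloroquine plus artemisinin killed control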); details: P. falciparum Dd2 in RBCs, LDH growth readout, 72 h; at 2 µM; stronger effect = higher value
[2] = HepG2 cytotoxicity, primary screen, cytotoxicity control for P. falciparum antimalarial project, cell-based, ATP luminescence (AID 2303;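 active = inhibition above 50%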;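 also: 0% = DMSO wells and 100% = digitonin-killed cells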); details: HepG2 viability, 24-48 h, at 10 µM, stronger effect = higher value
[3] = target: L-lactate dehydrogenase (Plasmodium falciparum (isolate CDC / Honduras)) (UniProt Q27743); assay: PfLDH activity inhibition – cell lysate, 3D7 strain, counter-screen for P. falciparum growth inhibition project (AID 2304);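 also: 0% = vehicle and 100% = reference inhibitor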; details: P. falciparum 3D7 crude extract, LDH APAD/NBT absorbance; at 2 µM; stronger effect = higher value
Chain of L-lactate dehydrogenase (Plasmodium falciparum (isolate CDC / Honduras)) (Q27743 whole entry, looked up): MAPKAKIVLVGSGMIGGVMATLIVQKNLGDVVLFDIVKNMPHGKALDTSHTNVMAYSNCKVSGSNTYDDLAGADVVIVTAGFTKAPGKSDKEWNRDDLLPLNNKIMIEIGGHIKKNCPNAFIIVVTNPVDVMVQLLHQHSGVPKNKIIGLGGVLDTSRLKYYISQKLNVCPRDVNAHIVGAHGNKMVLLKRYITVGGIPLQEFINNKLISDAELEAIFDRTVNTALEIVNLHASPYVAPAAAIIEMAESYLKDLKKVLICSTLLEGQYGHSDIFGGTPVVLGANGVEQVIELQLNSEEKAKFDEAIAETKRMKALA

[4] = inhibition of 3D7 malaria parasite growth – strain 3D7 (AID 2306);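 also: 0% = DMSO wells and 100% = chloroquine plus artemisinin control wells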; details: P. falciparum 3D7 erythrocytic growth, LDH absorbance, 72 h; at 2 µM; stronger effect = higher value
[5] = target: Calcium-dependent protein kinase 1 (Plasmodium falciparum (isolate 3D7)) (UniProt P62344); assay: PfCDPK1 kinase inhibitors, biochemical, TCAMS library (AID 1159585; cut-off not given, nearly all actives have IC50 up to about 0.98 µM;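 also: inhibitors leave more ATP so luminescence rises with inhibition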); details: recombinant PfCDPK1, Kinase-Glo ATP depletion luminescence
Chain of Calcium-dependent protein kinase 1 (Plasmodium falciparum (isolate 3D7)) (P62344 whole entry, looked up): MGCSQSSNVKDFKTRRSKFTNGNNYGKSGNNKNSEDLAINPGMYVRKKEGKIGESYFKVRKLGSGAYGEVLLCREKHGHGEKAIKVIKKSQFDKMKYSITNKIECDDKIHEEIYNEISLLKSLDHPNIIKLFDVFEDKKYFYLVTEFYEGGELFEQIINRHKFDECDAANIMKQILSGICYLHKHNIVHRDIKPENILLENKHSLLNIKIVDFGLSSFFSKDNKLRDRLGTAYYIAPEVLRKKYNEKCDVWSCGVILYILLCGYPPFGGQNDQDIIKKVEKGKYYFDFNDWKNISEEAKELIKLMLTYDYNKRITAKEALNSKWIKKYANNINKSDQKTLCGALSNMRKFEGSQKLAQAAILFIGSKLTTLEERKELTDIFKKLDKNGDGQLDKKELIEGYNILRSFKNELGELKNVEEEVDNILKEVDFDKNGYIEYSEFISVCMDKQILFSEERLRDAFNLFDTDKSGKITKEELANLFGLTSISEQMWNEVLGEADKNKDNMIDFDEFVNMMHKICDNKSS

[6] = target: Plasmodium falciparum protein kinase 6 (PK6, PF3D7_1337100) (UniProt Q8IDW1); assay: PfPK6 kinase inhibitors, biochemical, TCAMS library (AID 1159586); details: recombinant PfPK6, Kinase-Glo ATP depletion luminescence
Chain of Plasmodium falciparum protein kinase 6 (PK6, PF3D7_1337100) (Q8IDW1 1-305): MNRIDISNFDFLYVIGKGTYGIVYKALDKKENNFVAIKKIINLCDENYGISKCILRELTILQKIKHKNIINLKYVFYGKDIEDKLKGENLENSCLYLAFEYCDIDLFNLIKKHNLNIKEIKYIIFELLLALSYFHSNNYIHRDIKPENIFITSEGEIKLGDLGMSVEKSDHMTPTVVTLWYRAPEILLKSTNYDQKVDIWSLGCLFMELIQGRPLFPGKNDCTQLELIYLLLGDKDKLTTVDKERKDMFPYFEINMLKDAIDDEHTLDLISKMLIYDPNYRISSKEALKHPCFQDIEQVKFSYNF

[7] = target: Protein kinase 7 (PK7), Plasmodium falciparum 3D7 (PF3D7_0213400) (UniProt Q7YTF7); assay: inhibition of Plasmodium PK7 catalytic activity – biochemical, TCAMS antimalarial set, Kinase-Glo luminescence (AID 1159587); details: recombinant PfPK7, Kinase-Glo ATP depletion luminescence
Chain of Protein kinase 7 (PK7), Plasmodium falciparum 3D7 (PF3D7_0213400) (Q7YTF7 1-343): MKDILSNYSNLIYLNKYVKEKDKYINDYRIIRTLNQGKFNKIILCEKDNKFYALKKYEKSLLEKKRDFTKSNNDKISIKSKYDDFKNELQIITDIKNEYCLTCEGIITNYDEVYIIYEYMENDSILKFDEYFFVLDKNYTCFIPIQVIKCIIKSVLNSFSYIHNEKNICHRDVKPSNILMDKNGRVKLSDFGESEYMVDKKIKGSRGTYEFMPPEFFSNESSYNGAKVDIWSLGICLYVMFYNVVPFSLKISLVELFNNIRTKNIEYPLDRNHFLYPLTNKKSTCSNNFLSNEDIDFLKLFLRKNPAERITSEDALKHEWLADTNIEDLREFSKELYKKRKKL

[8] = target: Calcium-dependent protein kinase 4 (Plasmodium falciparum (isolate 3D7)) (UniProt Q8IBS5); assay: PfCDPK4 kinase inhibitors, biochemical, TCAMS library (AID 1159588; cut-off not given, nearly all actives have IC50 up to about 0.91 µM); details: recombinant PfCDPK4, Kinase-Glo ATP depletion luminescence
Chain of Calcium-dependent protein kinase 4 (Plasmodium falciparum (isolate 3D7)) (Q8IBS5 whole entry, looked up): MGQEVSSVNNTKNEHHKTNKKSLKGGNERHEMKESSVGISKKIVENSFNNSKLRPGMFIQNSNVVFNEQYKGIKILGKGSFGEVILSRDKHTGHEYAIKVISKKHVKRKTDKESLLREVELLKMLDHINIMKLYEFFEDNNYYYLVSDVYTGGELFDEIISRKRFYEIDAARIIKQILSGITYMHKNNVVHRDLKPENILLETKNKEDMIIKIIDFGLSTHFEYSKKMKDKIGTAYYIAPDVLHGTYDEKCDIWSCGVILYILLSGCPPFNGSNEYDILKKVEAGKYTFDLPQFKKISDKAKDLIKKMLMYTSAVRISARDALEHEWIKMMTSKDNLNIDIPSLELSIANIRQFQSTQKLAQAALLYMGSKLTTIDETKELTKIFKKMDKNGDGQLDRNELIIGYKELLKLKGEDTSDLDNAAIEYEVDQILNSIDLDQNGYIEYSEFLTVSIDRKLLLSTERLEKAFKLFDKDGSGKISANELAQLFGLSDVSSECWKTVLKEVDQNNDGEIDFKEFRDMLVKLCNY

CC(C)(C)c1cc(/C=C/C(=O)NC2CCC(CN3CCC(c4c[nH]c5ccccc45)CC3)CC2)cc(C(C)(C)C)c1O (centres undefined)
active: growth inhibition [1] 100% | inhibition [2] 98% and 99% | growth inhibition [4] 101% and 102%
inactive: inhibition [3] -3% and -5% | outcome [5] | outcome [6] | outcome [7] | outcome [8]

Cc1cc(N(C)C2CCN(C)CC2)nc(Nc2ccc(Br)cc2)n1
active: growth inhibition [1] 92% | growth inhibition [4] 100%
inactive: inhibition [2] -5% | inhibition [3] 2% | outcome [5] | outcome [6] | outcome [7] | outcome [8]

CC(=O)N(Cc1ccccc1-c1cccc(CNCc2ccc3c(c2)OCO3)c1)C1CCN(Cc2ccccc2)CC1
inactive: growth inhibition [1] 44% | inhibition [2] 17% | inhibition [3] -3% | outcome [5] | outcome [6] | outcome [7] | outcome [8]
active: growth inhibition [4] 85%

COC(=O)c1ccc(CC(C)NCC(O)c2cccc(OC(F)(F)F)c2)cc1 (centres undefined)
active: growth inhibition [1] 67% | growth inhibition [4] 98%
inactive: inhibition [2] 2% | inhibition [3] -2% | outcome [5] | outcome [6] | outcome [7] | outcome [8]

O=C(/C=C/c1ccc(Cl)cc1Cl)NC1CCC(CN2CCC(c3c[nH]c4ccccc34)CC2)CC1 (centres undefined)
active: growth inhibition [1] 79% | growth inhibition [4] 101%
inactive: inhibition [2] 37% | inhibition [3] 7% | outcome [5] | outcome [6] | outcome [7] | outcome [8]

COc1ccc(CC(C)NCC(O)c2cccc(Br)c2)cc1 (centres undefined)
active: growth inhibition [1] 93% | growth inhibition [4] 99%
inactive: inhibition [2] 10% | inhibition [3] -1% | outcome [5] | outcome [6] | outcome [7] | outcome [8]

CCN(CC)CCN1C(=O)C(O)(c2ccccc2Cl)c2c1cc(C(N)=O)cc2C(F)(F)F (centres undefined)
active: growth inhibition [1] 86% | growth inhibition [4] 101%
inactive: inhibition [2] 16% | inhibition [3] -4% | outcome [5] | outcome [6] | outcome [7] | outcome [8]

N#Cc1ccc(N(CCCO)Cc2ccccc2C(F)(F)F)cc1C(F)(F)F
inactive: growth inhibition [1] 23% | inhibition [2] 7% | inhibition [3] -5% | outcome [5] | outcome [6] | outcome [7] | outcome [8]
active: growth inhibition [4] 91%

CCCCCCCc1cc(O)c2c3c(c(=O)oc2c1)CN(C)CC3
inactive: inhibition [2] -5% | inhibition [3] 3% | outcome [5] | outcome [6] | outcome [7] | outcome [8]
active: growth inhibition [1] 100% | growth inhibition [4] 97%

COc1ccc(CC(C)NCC(O)c2cccc(C(F)(F)F)c2)cc1 (centres undefined)
active: growth inhibition [1] 94% | growth inhibition [4] 98%
inactive: inhibition [2] -7% | inhibition [3] 3% | outcome [5] | outcome [6] | outcome [7] | outcome [8]

O=C(/C=C/c1ccc(F)c(C(F)(F)F)c1)N1CCC(CN2CCC(c3c[nH]c4ccccc34)CC2)CC1
inactive: growth inhibition [1] 1% | inhibition [2] 23% | inhibition [3] 2% | outcome [5] | outcome [6] | outcome [7] | outcome [8]
active: growth inhibition [4] 98%

Cc1cc(O)cc2c(C3CCN(CC4CCN(C(=O)/C=C/c5ccc(Cl)c(Cl)c5)CC4)CC3)c[nH]c12
active: growth inhibition [1] 100% | growth inhibition [4] 101%
inactive: inhibition [2] 33% | inhibition [3] 3% | outcome [5] | outcome [6] | outcome [7] | outcome [8]

COCCNCc1cccc(-c2cccc(CN(C(=O)Nc3ccccc3)C3CCN(Cc4ccccc4)CC3)c2)c1
active: growth inhibition [1] 65% | growth inhibition [4] 100%
inactive: inhibition [2] 28% | inhibition [3] -1% | outcome [5] | outcome [6] | outcome [7] | outcome [8]

O=C(C=Cc1ccc(Br)cc1)NC1CCC(CN2CCC(c3c[nH]c4ccccc34)CC2)CC1 (centres undefined)
active: growth inhibition [1] 98% | inhibition [2] 71% | growth inhibition [4] 101%
inactive: inhibition [3] -3% | outcome [5] | outcome [6] | outcome [7] | outcome [8]

CC1=CC(=O)[C@@H](O)[C@]2(C)[C@H]3[C@@]4(O)OC[C@@]35[C@@H](C[C@@H]12)OC(=O)C[C@H]5[C@@H](C)[C@H]4O
active: growth inhibition [1] 98% | growth inhibition [4] 99%
inactive: inhibition [2] 38% | inhibition [3] 4% | outcome [5] | outcome [6] | outcome [7] | outcome [8]

O=C(/C=C/c1ccc(Cl)c(Cl)c1)NC1CCC(CN2CCC(c3c[nH]c4ccccc34)CC2)CC1 (centres undefined)
inactive: inhibition [2] 27% | inhibition [3] 5% | outcome [5] | outcome [6] | outcome [7] | outcome [8]
active: growth inhibition [1] 85% | growth inhibition [4] 101%

NC(=O)CN1CC=C(c2c[nH]c3ccc(Br)cc23)CC1
active: growth inhibition [4] 83%
inactive: growth inhibition [1] 0% | inhibition [2] 30% | inhibition [3] -12% | outcome [5] | outcome [6] | outcome [7] | outcome [8]

Cc1[nH]c2ccccc2c1C1=CCN(CCCCCNC(=O)/C=C/c2ccc(Cl)c(Cl)c2)CC1
inactive: inhibition [2] 28% | inhibition [3] -1% | outcome [5] | outcome [6] | outcome [7] | outcome [8]
active: growth inhibition [1] 89% | growth inhibition [4] 97%

Cc1cc(NC(=O)[C@H](CC(C)C)Nc2ccc(C#N)c3ccccc23)ccc1F
inactive: inhibition [2] 35% | inhibition [3] 3% | outcome [5] | outcome [6] | outcome [7] | outcome [8]
active: growth inhibition [1] 88% | growth inhibition [4] 95%

COC(=O)c1ccc(CC(C)NCC(O)c2cccc(C(F)(F)F)c2)cc1C (centres undefined)
inactive: inhibition [2] 6% | inhibition [3] 2% | outcome [5] | outcome [6] | outcome [7] | outcome [8]
active: growth inhibition [1] 74% | growth inhibition [4] 93%

O=C(/C=C/c1ccc(Cl)c(Cl)c1)NCC1CCC(N2CCC(c3c[nH]c4ccccc34)CC2)CC1 (centres undefined)
inactive: inhibition [2] 48% | inhibition [3] -1% | outcome [5] | outcome [6] | outcome [7] | outcome [8]
active: growth inhibition [1] 95% | growth inhibition [4] 101%

O=C(/C=C/c1ccccc1Cl)NC1CCC(CN2[C@@H]3CC[C@H]2CC(c2c[nH]c4ccccc24)C3)CC1 (some centres undefined)
active: growth inhibition [1] 98% | inhibition [2] 56% | growth inhibition [4] 102%
inactive: inhibition [3] 3% | outcome [5] | outcome [6] | outcome [7] | outcome [8]

Cc1[nH]c2ccccc2c1C1=CCN(CCN2CCOc3c(Br)cccc3C2=O)CC1
active: growth inhibition [1] 76% | growth inhibition [4] 97%
inactive: inhibition [2] 15% | inhibition [3] -3% | outcome [5] | outcome [6] | outcome [7] | outcome [8]

CC(Cc1ccc(-c2nc3ccccc3[nH]2)cc1)NCC(O)c1cccc(C(F)(F)F)c1 (centres undefined)
active: growth inhibition [1] 90% | growth inhibition [4] 97%
inactive: inhibition [2] 33% | inhibition [3] 4% | outcome [5] | outcome [6] | outcome [7] | outcome [8]

COCCNCc1ccc(-c2cccc(CN(C(=O)CCC3CCCC3)C3CCN(Cc4ccccc4)CC3)c2)cc1
active: growth inhibition [1] 86% | inhibition [2] 50% | growth inhibition [4] 91%
inactive: inhibition [3] -2% | outcome [5] | outcome [6] | outcome [7] | outcome [8]

CSc1nccc(-c2ccc(S(=O)(=O)NC3CCC(CN4CCC(c5c[nH]c6ccccc56)CC4)CC3)s2)n1 (centres undefined)
active: growth inhibition [4] 101%
67% (active) and 33% (inactive): growth inhibition [1]
inactive: inhibition [3] -1% and 4% | outcome [5] | outcome [6] | outcome [7] | outcome [8]
36% (inactive) and 61% (active): inhibition [2]

O=C(NC1CCC(CN2CCC(c3c[nH]c4ccccc34)CC2)CC1)c1cc(-c2cccc(Cl)c2)n(-c2ccc(Cl)cc2Cl)n1 (centres undefined)
inactive: growth inhibition [1] 25% | inhibition [3] -5% | outcome [5] | outcome [6] | outcome [7] | outcome [8]
active: inhibition [2] 53% | growth inhibition [4] 81%

CNCC(O)c1cc(Cl)c(Cl)cc1C (centres undefined)
active: growth inhibition [1] 88% | growth inhibition [4] 98%
inactive: inhibition [2] 0% | inhibition [3] 2% | outcome [5] | outcome [6] | outcome [7] | outcome [8]

O=C(/C=C/c1ccc(Cl)c(Cl)c1)N1CCC(CN2CCC(c3cn(CC(=O)N4CCCCC4)c4ccccc34)CC2)CC1
inactive: inhibition [3] -2% | outcome [5] | outcome [6] | outcome [7] | outcome [8]
active: growth inhibition [1] 65% | inhibition [2] 52% | growth inhibition [4] 100%

O=C(/C=C/c1ccc(Cl)c(Cl)c1)N1CCC(CN2[C@@H]3CC[C@H]2CC(c2c[nH]c4ccccc24)C3)CC1 (some centres undefined)
inactive: inhibition [3] -3% | outcome [5] | outcome [6] | outcome [7] | outcome [8]
active: growth inhibition [1] 66% | inhibition [2] 84% | growth inhibition [4] 100%

CCCCCCCSc1ccc(CC(C)NCC(O)c2cccc(Cl)c2)cc1 (centres undefined)
inactive: inhibition [3] -3% | outcome [5] | outcome [6] | outcome [7] | outcome [8]
active: growth inhibition [1] 99% | inhibition [2] 94% | growth inhibition [4] 100%

CCC1(C)CC(CCNCc2ccccc2O)(c2ccc(C)cc2)CCO1 (centres undefined)
active: growth inhibition [1] 66% | growth inhibition [4] 97%
inactive: inhibition [2] 9% | inhibition [3] -7% | outcome [5] | outcome [6] | outcome [7] | outcome [8]

Cc1cccc(C(=O)Nc2ccnc(N(C)C3CCN(CC(C)C)CC3)c2)c1
active: growth inhibition [4] 95%
inactive: growth inhibition [1] 6% | inhibition [2] 10% | inhibition [3] -2% | outcome [5] | outcome [6] | outcome [7] | outcome [8]

O=C(NC1CCC(CN2CCC(c3c[nH]c4ccccc34)CC2)CC1)c1csc(-c2cccc(Cl)c2Cl)n1 (centres undefined)
active: growth inhibition [4] 99%
inactive: growth inhibition [1] 41% | inhibition [2] 34% | inhibition [3] -3% | outcome [5] | outcome [6] | outcome [7] | outcome [8]

O=C(CSc1ccc(Cl)cc1)NC1CCC(CN2CCC(c3c[nH]c4ccccc34)CC2)CC1 (centres undefined)
inactive: growth inhibition [1] 21% | inhibition [2] 41% | inhibition [3] -3% | outcome [5] | outcome [6] | outcome [7] | outcome [8]
active: growth inhibition [4] 95%

O=C(/C=C/c1cccc(Cl)c1)NC1CCC(CN2CCC(c3c[nH]c4ccccc34)CC2)CC1 (centres undefined)
inactive: inhibition [2] 35% and 42% | inhibition [3] 0% | outcome [5] | outcome [6] | outcome [7] | outcome [8]
active: growth inhibition [1] 55% and 82% | growth inhibition [4] 100% and 101%

Cc1ccc2c(C3=CCN(CCCCC4(C)C(=O)Nc5ccccc54)CC3)c(C)[nH]c2c1 (centres undefined)
inactive: inhibition [2] 9% | inhibition [3] -3% | outcome [5] | outcome [6] | outcome [7] | outcome [8]
active: growth inhibition [1] 91% | growth inhibition [4] 95%

C/C=C1\CN2CC[C@H]1C[C@@H]2[C@@H](O)c1ccnc2ccc(O)cc12
inactive: growth inhibition [1] -1% | inhibition [2] -10% | inhibition [3] -4% | outcome [5] | outcome [6] | outcome [7] | outcome [8]
active: growth inhibition [4] 98%
